Only some compounds are listed: those with a hit (about 21% of all), similar ones and a draw of the others.
CYP2C19 activ – human CYP2C19 activators, primary screen, biochemical, luminescence. 96,000 tested, under 10 active. activation factor at 5 µM. recombinant CYP2C19, luciferin-H EGE luminescence; hits give high values; 0 = fully inhibited enzyme, 1 = untreated enzyme;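 active means activation factor of at least 2 at 5 µM in the primary screen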;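 further: 0 = wells with 2.5 mM tranylcypromine and 1 = vehicle-only wells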
Target sequence (P33261 whole entry, looked up): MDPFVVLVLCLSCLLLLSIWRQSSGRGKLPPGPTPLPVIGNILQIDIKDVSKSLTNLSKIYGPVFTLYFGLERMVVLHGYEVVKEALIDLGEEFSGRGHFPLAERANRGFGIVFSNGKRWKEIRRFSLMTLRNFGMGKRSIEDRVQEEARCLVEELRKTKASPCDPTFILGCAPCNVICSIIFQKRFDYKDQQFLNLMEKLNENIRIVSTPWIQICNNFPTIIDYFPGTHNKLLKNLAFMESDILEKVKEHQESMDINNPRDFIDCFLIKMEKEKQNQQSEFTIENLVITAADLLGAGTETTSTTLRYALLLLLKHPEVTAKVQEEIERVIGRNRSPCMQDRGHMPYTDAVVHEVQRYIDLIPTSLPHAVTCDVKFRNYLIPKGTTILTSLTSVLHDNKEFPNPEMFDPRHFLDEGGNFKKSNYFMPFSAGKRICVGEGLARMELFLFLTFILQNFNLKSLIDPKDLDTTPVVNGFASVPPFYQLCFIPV
CYP2C9 inh – blockers of cytochrome P450 2C9 activity – biochemical, luminescence, ADME assay, primary screen | P11712 | CYP2C9 Supersomes, luciferin-H conversion | inhibition, % at 5 µM | 20% of 96,000 active | AID 777, 2007;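 active means blocking of liver enzyme CYP2C9 beyond about 50% at 5 µM, limit read from the data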
MRP resist rev – reversal of MRP1-mediated doxorubicin resistance, primary screen, H69AR cells, doxorubicin co-treatment; H69AR cells + 2 uM doxorubicin, CellTiter-Glo, 72 h; differential viability (reversal), % at 10 µM; 0.04% of 85,000 active;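 active means viability drop by adding the cancer drug above about 55%, with treated viability meeting a 40% cutoff, limit read from the data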;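 further: viability without doxorubicin minus viability with 2 µM doxorubicin for each compound; larger differential means the compound sensitizes cells more to doxorubicin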
MRP1 act – H69AR viability gain despite doxorubicin, primary screen, MRP-1 activator project, H69AR cells, CellTiter-Glo | viability rescue | viability increase, % at 10 µM | 0.61% of 140,000 active | AID 799, 2007;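 active means viability gain under doxorubicin at or above a set limit, the compound median plus 3 SD, cut at about 4.7% in these data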;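 further: MRP-1 overexpressing cells given doxorubicin 25 µM after compound pretreatment; 18-22 h compound pretreatment then 72 h with doxorubicin before readout; 0% = doxorubicin-only wells and 100% = vehicle-treated cells without doxorubicin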
CYP2C9 activ – human CYP2C9 activators, primary screen, biochemical, luminescence; recombinant CYP2C9, luciferin-H conversion; hits give high values; factor 1 = untreated enzyme, 0 = blocked; Cytochrome P450 2C9 (Homo sapiens), P11712; 1.4% of 96,000 active; activation factor at 5 µM;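 active means activation factor of 2 or more for CYP2C9 at a 5 µM dose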;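 further: 0 = sulfaphenazole-blocked wells and 1 = vehicle-only wells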
CYP2C19 inhib – blockers of cytochrome P450 2C19 activity – biochemical, luminescence, ADME assay, primary screen; P33261; CYP2C19 Supersomes, luciferin-H EGE luminescence, 30 min; inhibition, % at 5 µM; 21% of 96,000 active;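 active means CYP2C19 inhibition above a set limit at 5 µM in the primary screen, cut at about 50% in these data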;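 further: plate controls were negative control wells for no effect and 2.5 mM tranylcypromine positive control for full effect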
* marks the source's active call; other numbers are inactive results; . = not tested or not shown.

SMILES	CYP2C19 activ	CYP2C9 inh	MRP resist rev	MRP1 act	CYP2C9 activ	CYP2C19 inhib
COCCn1c(=O)[nH]c2cc(C(=O)NCCN3CCN(c4ccc(OC)cc4)CC3)ccc2c1=O	.	.	8	-3	.	.
COc1ccc(S(=O)(=O)N2CCCCCC2)cc1C(=O)OCC(=O)NCC(C)C	0.7	41	.	-3	0.6	35
COC(=O)c1cccc(N(C(=O)c2cnccn2)C(C(=O)NC2CCCCC2)c2cn(C)nc2C)c1 (configuration not stated)	1	-8	.	0	1.1	3
Cc1ccc(NC(=O)CN2C(=O)NC(Cc3c[nH]c4ccccc34)C2=O)cc1S(=O)(=O)N1CCCCC1 (configuration not stated)	.	.	.	-1	.	.
CCOC(=O)Cc1c(C)c2ccc(N(CC)CC)cc2oc1=O	1	-112	0	-2	2.1*	3
O=C(Cn1nc(Cc2cccnc2)c2ccccc2c1=O)N1CCN(C(=O)c2ccco2)CC1	0.9	50	1	-2	0.5	8
O=C(c1ccco1)N1CCN(c2nc3ccsc3c(=O)s2)CC1	0.6	64*	-1	0	0.4	44
Cc1ccc2cc(CCNC(=O)c3cccs3)c(=O)[nH]c2c1	.	.	.	0	.	.
CC1CCc2c(sc3ncn4c(SCC(=O)NCc5ccco5)nnc4c23)C1 (configuration not stated)	0.6	58*	-1	-2	0.4	36
O=C(Cn1cnc2c(nnn2-c2ccc(F)cc2)c1=O)N1CCCC1	1.1	-14	5	-2	1.1	-14
CCNc1ccc(C(=O)OCC)cc1NC(=O)c1cccc(N(C)C)c1	0.7	50*	-22	1	0.5	28
CCN(CC)CCNc1nc(-c2ccccc2)c2c(c1C#N)CC(C)(C)OC2	0.9	29	-32	0	0.7	11
Cn1cc(/C(Cc2ccccc2)=N\O)c2ccccc21	0.4	10	-17	-2	0.9	59*
COc1ccc(OC)c(NC(=O)CN2C(=O)NC3(CCOc4ccccc43)C2=O)c1 (configuration not stated)	0.4	44	.	-2	0.6	57*
COc1cc(-c2cc(N)n(S(=O)(=O)c3ccc(F)cc3)n2)cc(OC)c1OC	0.2	82*	1	2	0.2	79*
COc1ccc(N2CCN(c3ncccn3)CC2)cc1	0.1	24	.	0	0.8	92*
Cc1nnc(NC(=O)C2(c3ccccc3)CCOCC2)s1	0.5	18	8	-2	0.8	50*
O=C(NN=C1CCCCCC1)C(=O)Nc1cccc(Br)c1	.	.	.	-2	.	.
CCOCCCNc1nc2c(c(=O)n(C)c(=O)n2C)n1CCCc1ccccc1	0.3	82*	-12	-1	0.2	68*
CC(OC(=O)c1ccco1)C(=O)NC1CCCCC1 (configuration not stated)	0.8	-9	6	-2	1.1	17
Nc1ccccc1OCCOCCOCCOc1ccccc1N	0.3	60*	-14	-4	0.4	75*
Cc1onc(-c2ccccc2)c1C(=O)Nc1sc2c(c1C(N)=O)CCC2	0.5	43	-32	-2	0.6	48
Cc1cccc(NS(=O)(=O)c2ccc(C3CCCCC3)cc2)c1	0.3	44	.	-5	0.6	69*
COc1ccc(OCCSc2nnc(-c3ccoc3C)n2C)cc1	0.3	72*	12	1	0.3	74*
CC(C(=O)N=c1sc2ccccc2n1C)N1C(=O)C2CC=CCC2C1=O (configuration not stated)	0.2	58*	-13	-1	0.4	80*
SMILES	CYP2C19 activ	CYP2C9 inh	MRP resist rev	MRP1 act	CYP2C9 activ	CYP2C19 inhib
Fc1cccc(NC(=S)NCCc2ccccc2)c1	.	.	.	-5	.	.
CCOC(=O)c1ccccc1NC(=O)CSc1nnc(COc2ccccc2C)n1C	0.6	-34	9	2	1.3	41
Cc1ccc(S(=O)(=O)C(C#N)c2nc3ccccc3nc2N2CCCC2)cc1 (configuration not stated)	0.1	55*	-14	-2	0.5	87*
Cn1c(=O)c2c(nc(Cl)n2Cc2ccncc2)n(C)c1=O	0.9	6	-3	0	0.9	8
CCN(CC)c1ccc(NC(=O)C2=CCN(S(=O)(=O)c3ccc(F)cc3)CC2)c(C)c1	.	.	.	-3	.	.
CCN(CC)CC#CCC(C)(c1ccccc1)c1ccccc1	0.1	72*	.	-2	0.3	94*
CCC(c1nnnn1C1CCCC1)N(Cc1cccs1)Cc1cc2cc(C)ccc2[nH]c1=O (configuration not stated)	0.6	-98	-5	-6	2*	37
CC(NC(=O)Nc1cccc(Cl)c1)C(c1cccs1)N1CCCC1 (configuration not stated)	.	.	.	-3	.	.
CSc1nc2ccc(NS(=O)(=O)c3ccc4c(c3)OCCO4)cc2s1	0	84*	11	-1	0.2	100*
Cc1cccc(CSc2nnc(-c3cccs3)n2Cc2ccco2)c1	0.3	53*	8	-4	0.5	69*
COc1cc(Cl)ccc1S(=O)(=O)n1nc(C)cc1C	0.3	15	8	0	0.8	75*
CC(=O)Nc1ccc2nc(-c3ccccn3)[nH]c2c1	0.8	29	6	-3	0.7	20
CCN(CC)C(=O)c1ccc(COc2ccccc2Br)o1	0.6	-15	-16	-3	1.2	40
COC(=O)CN(c1ccc2c(c1)OCCO2)S(=O)(=O)c1ccccc1	0.2	64*	3	-3	0.4	84*
C=CCOC(=O)C1=C(C)Nc2ncnn2C1c1cc(Br)ccc1F (configuration not stated)	0.8	46	-31	-2	0.5	21
CCN(Cc1ccccc1)C(c1cc2cc(C)cc(C)c2[nH]c1=O)c1nnnn1CCOC (configuration not stated)	0.9	7	19	-4	0.9	5
Cc1cc(C)c(NC(=O)Cn2cc3c(n2)CCCC3)c(C)c1	0.9	-11	3	-2	1.1	8
Cc1nnc(SCC(=O)NCc2cccs2)n1-c1ccccc1	0.5	26	13	0	0.7	47
O=C(COc1ccc(Cl)cc1)NCc1nnc(SCC(=O)NC2CCCCC2)o1	0.8	14	18	1	0.9	16
O/N=C(\c1ccc(Cl)cc1)c1cc2ccccc2o1	0.9	36	-9	-3	0.6	15
COC(=O)c1ccc(/C=C/C(=O)c2ccc(OC)cc2)cc1	0.5	91*	.	-5	0.1	53*
O=C(/C=C(/c1ccc(Cl)cc1)n1cncn1)c1ccccc1	.	.	.	-1	.	.
Cc1nc2ccc(NC(=O)Cc3ccc4c(c3)OCCO4)cc2s1	.	.	.	2	.	.
